The list is not random: actives were taken first. Their share in the collection is about 1.6%.
SIRT5 block = sirtuin-5 (human) deacylase inhibition; AID 652115; hit rate 1.1% among 330,000; Q9NXA8; Purified SirT5, succinyl-peptide AMC, trypsin-coupled fluorescence; inhibition, % at 15 µM; in the data active means inhibition above about 15%
NSD2 inh = inhibitors of human histone methyltransferase NSD2; O96028; NSD2 peptide methylation, AlphaScreen, 120 min; inhibition, % at 12.5 µM; hit rate 0.54% among 310,000; in the data active means inhibition above about 50%
CASP6 VEID inh = inhibitors of human caspase-6; inhibition, % at 12.5 µM; hit rate 0.53% among 350,000; P55212; purified caspase-6, Z-VEID-R110 cleavage fluorescence;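 active means mean inhibition across replicates at least about 35%, with every replicate also reaching that limit, limit read from the data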;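 further: 0% = median of neutral control wells and 100% = no fluorescence left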
Target sequence (P55212 24-179 limits assumed): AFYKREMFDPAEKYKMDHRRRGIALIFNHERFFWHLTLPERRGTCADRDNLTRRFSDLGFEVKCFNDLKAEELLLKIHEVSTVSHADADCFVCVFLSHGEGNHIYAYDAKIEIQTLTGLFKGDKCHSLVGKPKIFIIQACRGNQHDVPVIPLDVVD
Target sequence (P55212 194-293 limits assumed): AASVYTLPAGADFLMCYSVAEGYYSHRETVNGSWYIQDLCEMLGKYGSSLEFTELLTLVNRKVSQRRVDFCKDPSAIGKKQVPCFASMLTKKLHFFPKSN
SUMO HTRF inh = inhibitors of human SUMOylation (UBC9). P63279. HTRF SUMOylation assay, SAE1/SAE2 + UBC9, in vitro. inhibition, % at 35 µM. hit rate 0.36% among 290,000. AID 2006; in the data active means inhibition above about 50%, passing the limit was not always enough
Starred values were filed as active, the others as inactive; ? = inconclusive; . = not tested or not shown.

SMILES | SIRT5 block | NSD2 inh | CASP6 VEID inh | SUMO HTRF inh
CC(=O)NC1C(=O)N(CCN2CCOCC2)c2ccc(Br)cc21 (configuration not stated) | -1 | -2 | 34 | 62*
CO[C@@H]1CN(C)C(=O)c2ccc(NC(=O)c3ccc(F)cc3)cc2OC[C@H](C)N(C(=O)CN(C)C)C[C@H]1C | . | . | 3 | .
COc1ccc(C(=O)OC(C)CN2CCN(C)CC2)cc1 (configuration not stated) | -1 | 1 | -1 | -1
NC(N)=Nc1cc2ccccc2c2ccccc12 | 2 | 9 | . | 86*
COc1ccc(/C=C2\SC(=S)NC2=O)cc1OS(=O)(=O)c1ccc(NC(C)=O)cc1 | 0 | 17 | 40* | 14
CCOC(=O)c1sc(NC(=O)C2CC2)nc1C | . | . | 0 | 22
CN(Cc1ccco1)C(=O)CSc1nn2c(=O)c(C(C)(C)C)nnc2s1 | 3 | 19 | 43* | .
COCC(=O)Nc1ccc2c(c1)[C@@H]1C[C@@H](CC(=O)NCc3ccccc3OC)O[C@H](CO)[C@@H]1O2 | -1 | . | -3 | .
C[C@@H]1CCCCO[C@@H](CN(C)C(=O)NC2CCCCC2)[C@@H](C)CN([C@@H](C)CO)C(=O)c2cc(NS(=O)(=O)c3cn(C)cn3)ccc2O1 | 4 | . | 3 | .
Nc1ccc2nc(-c3ccccc3)sc2c1 | . | . | . | 57*
Cn1c(=O)c2c(-c3ccccc3)n(-c3ccccc3O)cc2n(C)c1=O | -2 | 0 | 5 | 24
Cc1ccc(S(=O)(=O)N(C)C[C@@H]2Oc3ccc(NC(=O)Nc4ccc5c(c4)OCO5)cc3C(=O)N([C@H](C)CO)C[C@@H]2C)cc1 | -3 | . | -1 | .
Cc1cc2ncn(-c3ncccc3[N+](=O)[O-])c2cc1C | 3 | 7 | 0 | 12
CO[C@H]1CN(C)C(=O)c2ccc(NS(=O)(=O)c3ccc(C)cc3)cc2OC[C@H](C)N(C(=O)NC(C)C)C[C@@H]1C | 3 | . | 2 | .
O=c1c2ccccc2nc(SCc2ccccc2F)n1C1CCCC1 | . | 2 | 38* | -6
CCN(C(=O)COC(=O)CNC(=O)c1ccc2ccccc2c1)C1CCS(=O)(=O)C1 (configuration not stated) | -1 | -8 | 47* | -1
C[C@@H]1CCCCO[C@@H](CN(C)Cc2ccc(C(F)(F)F)cc2)[C@@H](C)CN([C@@H](C)CO)C(=O)c2cc(NS(=O)(=O)c3cccs3)ccc2O1 | 19* | . | -2 | .
O=C(N[C@H]1C=C[C@H](CC(=O)N2CCOCC2)O[C@H]1CO)c1ccccn1 | 29* | . | 2 | .
CC/C(=C\C1CCCCC1)C(NP(=O)(c1ccccc1)c1ccccc1)c1ccccc1 (configuration not stated) | 22* | . | -2 | -19
O=C1NC(c2ccccc2)=N/C1=C/c1ccco1 | 1 | 4 | 39* | 29
CCN1[C@@H]2c3ccc(-c4cccc(OC)c4)c(=O)n3C[C@H]1[C@H](CO)[C@H]2C(=O)N(C)C | -9 | . | 0 | .
C[C@H](CO)N1C[C@H](C)[C@@H](CN(C)Cc2ccc(C(=O)Nc3ccccc3N)cc2)Oc2c(NC(=O)Nc3ccc4c(c3)OCO4)cccc2C1=O | 3 | . | 8 | .
CCc1ccc(/C=C/C(=O)C2C(=O)c3ccccc3C2=O)cc1 | . | . | . | 4
O=C(c1cc(-c2ccc(Cl)cc2)on1)N1CCCCCC1 | -1 | 0 | -4 | 12
O=C(O)C[C@@H]1C=C[C@H](NC(=O)CCN2CCCCC2)[C@@H](CO)O1 | -1 | . | 0 | .
SMILES | SIRT5 block | NSD2 inh | CASP6 VEID inh | SUMO HTRF inh
O=c1c2ccccc2[nH]c2ccc(O)cc12 | -1 | 1 | 38* | 18
CCC(C)(C)C1CCC(=NNS(=O)(=O)c2ccc(C)c([N+](=O)[O-])c2)CC1 (configuration not stated) | 18* | 5 | -6 | -26
O=S(=O)(c1ccccc1)N1CCCCN2[C@H](C1)[C@H](c1ccc(C#CC3CCCC3)cc1)[C@@H]2CO | 19* | . | 0 | .
CC(Nc1cccc2ccccc12)C(=O)N/N=C/c1ccc([N+](=O)[O-])cc1 (configuration not stated) | . | 15 | . | -12
C[C@H](CO)N1C[C@H](C)[C@@H](CN(C)C(=O)NC2CCCC2)Oc2cc(/C=C/c3ccccc3)ccc2S1(=O)=O | 0 | . | 3 | .
CCOc1cc(N2CCOCC2)c(OCC)cc1NS(=O)(=O)c1cc(NC(C)=O)ccc1OC | 2 | 14 | 37* | 22
Cc1ccc(S(=O)(=O)/N=C2\C=C(Nc3cccc(C(=O)O)c3)C(=O)c3ccccc32)c(C)c1 | 3 | 117* | 100* | ?
S=c1[nH]nc(-c2cc(-c3ccccc3)n[nH]2)n1/N=C/C=C/c1ccco1 | -1 | 9 | 11 | 48
